SMILES strings stand for the structures. Out of some 1,400 compounds screened, about 560 (40%) were called active.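 Rule for the calls: active = mean inhibition over duplicate tests at 10 µM above 50%; inactive = the rest.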 The set was probably picked from earlier hits. The list shows a part of the results.

The assay in a line: ASC/caspase-1 reporter retest in S. cerevisiae at one dose, specificity check for NALP1 project (AID 488857). Conditions: S. cerevisiae ASC/Caspase-1, beta-galactosidase luminescence, 24 h; at 10 µM; active compounds read high.
On to `O=C(COc1ccccc1Cl)NCCC1=CCCCC1`, for which the inhibition was 48.4% (inactive). The value for `Cc1c(Cl)sn(-c2ccc(Cl)cc2)c1=O` was 84.5% (active). The value for `Cc1ccc(Nc2nnc(SCC(=O)Nc3ccc(S(=O)(=O)N4CCOCC4)cc3)s2)cc1` was 36% (inactive); that for `CC(C)(C)c1ccc(COn2c(=O)c(-c3ccco3)[n+]([O-])c3ccccc32)cc1` was 39.7% (inactive). The value for `COc1ccccc1OCCN1CSC(=S)N(C)C1` was 54.5% (active). Turning to `CC(CC(=O)Nc1cccc(Cl)c1)c1ccccc1` (configuration not stated), the inhibition was 50% (active). The value for `CC(C)COC(=O)Nc1nnc(SCc2ccccc2F)s1` was 47.1% (inactive). The value for `CCCCSc1nnc(CCNC(=O)OC(C)(C)C)o1` was 47.8% (inactive). In the case of `Cc1cc(=O)oc2cc(OCC(=O)N3CCN(C(=O)c4ccco4)CC3)ccc12`, the inhibition was 30.7% (inactive). The value for `CN(C)C(CNC(=O)CCCOc1ccccc1)c1ccco1` (configuration not stated) was 39.1% (inactive); that for `CS(=O)(=O)n1nc(-c2ccc(Cl)cc2)nc1SCc1ccccc1` was 48% (inactive). With `CSc1ccc(CN(C)CC(=O)Nc2ccc(C)cc2Br)cc1`, the inhibition is 52.6% (active).

On to `CC1=C(C(=O)Nc2ccc(Cl)cc2)C(c2ccncc2)C(C#N)=C(SCC(N)=O)N1` (configuration not stated), for which the inhibition was 30.2% (inactive). The value for `CN(C)CCN(C(=O)/C=C/c1cccs1)c1nc2ccc(F)cc2s1` was 72% (active).

Take `Cc1cc(N/N=C/c2ccccc2)nc(NCc2ccccc2)n1`: the inhibition is 68.2% (active).

Turning to `COc1cccc(N2CCN(C3CCCC(C)C3)CC2)c1` (configuration not stated), the inhibition was 38% (inactive).

`COc1ccccc1OCC(=O)NCCSCc1ccc(Cl)cc1`: the inhibition was 64.2% (active). The value for `Cc1c(C(=O)N2CCOCC2)[nH]c2ccc(OCc3ccccc3)cc12` was 42.6% (inactive). The value for `Cc1[nH]c2ccccc2c1C(=O)CSc1nc2ncc(Cl)cc2[nH]1` was 36.2% (inactive); that for `O=S(=O)(c1ccc(Br)cc1)N1CCCN(Cc2cccc(F)c2)CC1` was 61.5% (active).

In the case of `CCOP(=O)(C1=C(O)C(=O)C(C(C)(C)C)=CC1=O)c1ccccc1` (configuration not stated), the inhibition was 38.8% (inactive). The value for `C=C(C(=O)c1ccccc1)C(C)C(=C)C(=O)c1ccccc1` was 59.5% (active); that for `COc1ccc(/C=N/NC(=O)c2csc(-n3nc(C)cc3C(F)(F)F)n2)cc1` was 36.5% (inactive); that for `CN(C)C(C)(C)C#CCC(c1ccccc1)c1ccccc1` was 55% (active).

Consider `C=CCNc1oc(COc2ccc(C)cc2)nc1C#N`, for which the inhibition was 56.6% (active). The value for `CCOC(=O)CNC(c1ccccc1)c1cc(Br)ccc1NC(=O)CCN1CCOCC1` (configuration not stated) was 44.6% (inactive).

As for `Cc1ccc2nc(NC(=O)c3ccc4ncsc4c3)sc2c1`, the inhibition was 12.6% (inactive). Regarding `COC(=O)c1sccc1NC(=O)c1csc(C)c1`, the inhibition was 49% (inactive). The value for `CN(Cc1ccccc1)c1ncnc2c1cnn2-c1ccccc1` was 66.2% (active).

Regarding `CC(C)NC(=O)CCCOc1ccc(Cl)cc1Cl`, the inhibition was 48.5% (inactive). The value for `CC1(C)Cc2c(c(N3CCOCC3)nc3sc4c(NCCN5CCOCC5)nnnc4c23)CS1` was 37.6% (inactive); that for `CN1CCN(C2=C(Cl)C(=O)C(c3cnc(N4CCCCC4)s3)=C(Cl)C2=O)CC1` was 41.3% (inactive).

For orientation: inhibition means how much of the control response was suppressed.
